Rows were chosen to be rich in hits. Some 12% of all compounds tested hit in one or more screens of this group.
AmpC inh detg: blocks E. coli AmpC beta-lactamase in detergent assay. AmpC hydrolysis of nitrocefin, absorbance 480 nm, 0.01% Triton. Potency, µM (titrated, usually from 114 µM), inactives show top-dose activity change, negative = inhibition, most hits filed as inhibitors. 370,000 compounds, 0.041% hits;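 also: potency is read from the fitted curve at half-maximal effect; 0% = no-compound wells and -100% = no-enzyme wells; nearly all actives have a fitted effect of over 25% in size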
Target sequence (P00811 whole entry, looked up): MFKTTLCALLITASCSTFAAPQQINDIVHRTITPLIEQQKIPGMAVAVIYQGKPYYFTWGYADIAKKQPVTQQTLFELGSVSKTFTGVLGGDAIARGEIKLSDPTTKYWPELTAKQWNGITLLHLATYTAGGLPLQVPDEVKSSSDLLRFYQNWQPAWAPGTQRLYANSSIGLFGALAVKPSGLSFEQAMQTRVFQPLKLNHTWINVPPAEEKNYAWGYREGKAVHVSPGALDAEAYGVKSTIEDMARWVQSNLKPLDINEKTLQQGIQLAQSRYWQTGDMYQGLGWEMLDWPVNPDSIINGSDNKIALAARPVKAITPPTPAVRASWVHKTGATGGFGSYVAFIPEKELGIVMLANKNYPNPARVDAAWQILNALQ
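20 mM phosphate pH 7.0 + 0.01% (detergent screen) or 0.0001% Triton X-100; 5.3 nM AmpC reagent; cpd preinc 15 min RT; nitrocefin (800 uM stock) to start; A480 q20 s × 4 min; Activity was normalised to no-enzyme and no-compound control wells.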
Sm TGR inh: blocks Schistosoma mansoni thioredoxin glutathione reductase | purified TGR, DTNB reduction, TNB absorbance 405 nm | Q962Y6 | 360,000 compounds, 3% hits | Potency, µM (highest dose often 114 µM), inactives show top-dose activity change, negative = inhibition, most hits filed as inhibitors; also: potency is read from the fitted curve at half-maximal effect; % is scaled to controls: 0 for no effect and ±100 for the full control effect; nearly all actives have a fitted effect of over 60% in size
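TGR 20 nM + NADPH 100 uM (dispensed conc.), cpd preinc 15 min RT; start with NADPH (500 uM addition) then DTNB (15 mM addition). Kinetic TNB absorbance, 405 nm filter. Four-parameter Hill fit across titration.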
SARS PLpro yeast-1: SARS-CoV PLP inhibition in yeast; Potency, µM (titrated, usually from 32.9 µM), without a hit: top-dose activity, positive = growth rescue, most hits filed as activators; S. cerevisiae expressing SARS-CoV PLpro, growth rescue; 330,000 compounds, 0.19% hits; calls by dose curve; also: potency is read from the fitted curve at half-maximal effect; 0% is about no effect; nearly all actives have a fitted effect of over 55% in size
Pf growth 96h: inhibits malaria parasite growth, 96 h | P. falciparum luciferase reporter growth, 96 h | Potency, µM (titrated, usually from 28.7 µM), inactives show at the highest dose activity change, negative = inhibition, actives largely listed as inhibitors | 320,000 compounds, 6.9% hits | AID 504834; also: potency is read from the fitted curve at half-maximal effect; % is scaled to controls: 0 for no effect and ±100 for the full control effect
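Compounds incubated with erythrocytes infected by luciferase-expressing P. falciparum (2% hematocrit, 0.05% parasitemia final) for 96 hours, 37 C in 5% CO2. Growth inhibition scored as decreased luciferase luminescence.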
Pf growth 48h: P. falciparum growth inhibition at 48 hours (one generation) | P. falciparum luciferase growth in erythrocytes, 48 h | Potency, µM (highest dose often 28.7 µM), for the others: top-dose activity change, negative = inhibition, usual class: inhibitors | 310,000 compounds, 5.9% hits | AID 504832; also: potency is read from the fitted curve at half-maximal effect; % is scaled to controls: 0 for no effect and ±100 for the full control effect
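Parasite viability was followed by luminescence of a genomically integrated firefly luciferase. Cultures held 0.1% parasitemia at 2% hematocrit (final), incubated under 5% CO2 at 37 C.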
AmpC no deterg: AmpC beta-lactamase inhibition without detergent | P00811 | AmpC nitrocefin hydrolysis, absorbance 480 nm, 0.0001% Triton | Potency, µM (highest dose often 57.1 µM), for inactives: top-dose activity change, negative = inhibition, actives largely listed as inhibitors | 330,000 compounds, 0.52% hits;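 also: potency is read from the fitted curve at half-maximal effect; plate controls were no compound for no effect and no enzyme for full effect; nearly all actives have a fitted effect of over 20% in size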
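20 mM phosphate pH 7.0 + 0.01% (detergent screen) or 0.0001% Triton X-100; 5.3 nM AmpC reagent; cpd preinc 15 min RT; nitrocefin (800 uM stock) to start; A480 q20 s × 4 min; Activity was normalised to no-enzyme and no-compound control wells.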
SARS PLpro yeast-2: Validates SARS-CoV PLpro inhibitor hits in yeast; shares compounds with SARS PLpro yeast-1; yeast expressing SARS-CoV PLpro, growth phenotype rescue; calls only; 1,000 compounds, 19% hits; AID 652038; call rule not given here
* marks the source's active call; other numbers are inactive results; i = inactive; ? = inconclusive; nt = not tested or not shown; + = active, no number; [ ] = remark or other dose. Unless noted, calls follow the shape of the dose curve; as a rule, active = well fitted curve in the direction sought with a large enough effect; inconclusive = small, poorly fitted or top-dose-only effect, or another doubt; inactive = no such curve, though single readings can be large; an effect the other way counts as inactive or inconclusive.

SMILES	AmpC inh detg	Sm TGR inh	SARS PLpro yeast-1	Pf growth 96h	Pf growth 48h	AmpC no deterg	SARS PLpro yeast-2
CC(C)c1cccc(C(C)C)c1NC(=O)COC(=O)c1ccc(OCC(=O)Nc2cccc(C(F)(F)F)c2)cc1	-4%	-7%	9%	?	?	-46%	nt
COCCCNC(=O)c1c(NC(=O)C2COc3ccccc3O2)sc2c1CCCC2 (centres undefined)	0%	6%	?	?	nt	-13%	i
CCC(=O)Nc1ccc(CC)cc1-c1nc2ccccc2n(Cc2ccccc2)c1=O	1%	-4%	nt	nt	nt	nt	nt
Cc1nccn1CCCN1C(=O)CNC1=S	-5%	-4%	4.5µM*	5%	-5%	-13%	i
CCC(C)C(=O)Nc1nccs1 (centres undefined)	2%	5%	10µM*	12%	5%	-18%	i
Nc1nonc1C(=O)N/N=C/c1ccc(-c2cccc(C(=O)O)c2)o1	-4%	8%	0%	?	25%	-19%	nt
O=C(CSc1nnc(Cn2c(=O)sc3ccccc32)n1-c1ccccc1)N1CCCC1	?	-15%	?	?	-1%	-18%	i
CCCCCCN(C(=O)CCCN1C(=O)NC(c2ccc([N+](=O)[O-])cc2)C(C(=O)OCc2ccccc2)=C1C)C(C)C(=O)NCCCC (centres undefined)	nt	nt	?	nt	nt	16%	i
Cn1cccc1/C=N/NC(N)=S	-4%	3%	10µM*	?	9%	-13%	+
COc1ccc(C(=O)O)cc1S(=O)(=O)Nc1ccc2cn[nH]c2c1	nt	nt	-2%	nt	nt	-21%	nt
CCOC(=O)C1=C(C)N(CCCCCC(=O)O)C(=O)NC1c1ccc([N+](=O)[O-])cc1 (centres undefined)	3%	9%	7%	?	-1%	-15%	nt
CCOC(=O)c1ccc(NC(=O)CC2C(=O)N(c3cccc(OC)c3)C(=O)N2Cc2ccc(OC)cc2)cc1 (centres undefined)	3%	7%	nt	nt	nt	nt	nt
Cc1ccc(SC(C)C(=O)Nc2c(C)n(C)n(-c3ccccc3)c2=O)cc1 (centres undefined)	3%	3%	?	nt	6%	-7%	+
Cc1ccc2c(c1)c(=O)c(C(=O)c1ccccc1)cn2Cc1ccccc1F	-10%	-11%	nt	nt	nt	nt	nt
COc1ccc(C2(c3ccc(OC)cc3)NC(=O)N(CC(=O)NC3(C#N)CCCCC3)C2=O)cc1	7%	5%	2%	?	?	-21%	nt
O=C(N/N=C/c1ccc(O)c(O)c1O)/C(=C/c1ccc([N+](=O)[O-])cc1)NC(=O)c1ccccc1	-4%	0%	2.5µM*	9.3µM*	nt	-42%	i
CC(C)CC(C(=O)O)N1C(=O)C2C3CC(C2C1=O)C1C(c2ccccc2)c2sc(=O)[nH]c2SC31 (centres undefined)	?	-12%	13%	20%	14%	-5%	nt
CCCCN(C)Cc1c(C)[nH]c2ccc(OCC)cc2c1=O	?	-9%	?	?	-6%	-9%	i
CN(C(=O)COC(=O)Cc1ccc(Cl)cc1)C1CCCCC1	nt	nt	?	nt	nt	1%	i
CCCCCCC(=O)Nc1nc(C)c(-c2csc(Nc3cc(OC)ccc3OC)n2)s1	0%	5%	?	7.4µM*	7.4µM*	-40%	i
CN(C(=O)c1ccccc1-c1ncc[nH]1)C1CCCN(Cc2ccccc2F)C1 (centres undefined)	5%	2%	16µM*	7%	2%	-5%	i
Cc1c(C)c2c(C)[nH]nc2oc1=O	-2%	3%	?	?	3%	-5%	i
Cc1ccc2[nH]c(=S)cc(C)c2c1	?	3%	22µM*	-2%	?	-24%	+
CCCCCCOC(=O)C(C#N)c1nc2ccccc2nc1N1CCCCC1 (centres undefined)	?	9%	1%	0%	43%	-11%	nt
Cc1csc(N/N=C/c2ccc(O)c([N+](=O)[O-])c2)n1	4%	10µM*	10µM*	?	nt	-50%	+
SMILES	AmpC inh detg	Sm TGR inh	SARS PLpro yeast-1	Pf growth 96h	Pf growth 48h	AmpC no deterg	SARS PLpro yeast-2
NC(=S)NN=C1C2CC3CC(C2)CC1C3	?	-7%	?	?	?	-13%[11.4 µM]	i
Cc1ccc(NC(=O)CN(C)CC(=O)Nc2c(C)cccc2C)c(Br)c1	-9%	-11%	8%	?	?	42%	nt
COc1ccc([C@]23Cc4cc(C#N)ccc4C(O2)c2c(cc(C)n(-c4ccccc4)c2=O)O3)cc1	?	?	0%[6.58 µM]	?	?	-36%[11.4 µM]	nt
CCOC(=O)c1oc2ccccc2c1CN1CCN(C(=O)c2ccccc2)CC1	?	-15%	3.5µM*	?	-8%	105%	i
COc1cccc(NC(=O)COC(=O)CNS(=O)(=O)c2c(F)cccc2F)c1	-12%	-10%	?	?	6%	-28%	i
C[C@H](N)[C@H](O)c1cccc(O)c1	nt	nt	nt	-10%[12.8 µM]	-13%[12.8 µM]	nt	nt
COc1ccc(S(N)(=O)=O)cc1C(=O)NNC(=O)CN(C)S(=O)(=O)c1ccc(Cl)cc1	4%	4%	1%	-9%	12%	-12%	nt
Cc1cccc(CCNC(=O)c2sc3nc4n(c(=O)c3c2C)CCCC4)c1	9%	-27%	nt	nt	nt	nt	nt
COc1ccc2[nH]c3c(c2c1)CCN1C(=O)N([C@@H](C)C(=O)NCc2ccccc2)C(=O)[C@]31C	?	-9%	5%	?	?	27%	nt
O=C(Nc1ccc(Br)cc1)N1CCC(CN2CCCC2)CC1	-8%	-27%	nt	nt	nt	nt	nt
CCCCCCOC(=O)C(C#N)c1nc2ccccc2nc1N1CCN(C)CC1 (centres undefined)	?	0%	?	?	?	146%	i
O=C(O)c1cc2ccccc2oc1=O	?	5%	5%	27%	19%	-31%	nt
CCOc1ccc2[nH]c(C)c(CN3CCN(CC)CC3)c(=O)c2c1	4%	0%	8%	10%	12%	-20%	nt
CCOc1ccc(-n2c(SCC(=O)Nc3cccc(Cl)c3)nc3c(oc4ccccc43)c2=O)cc1	?	-1%	nt	nt	nt	nt	nt
COc1ccc(C(=O)Oc2ccc(=O)n(-c3ccccc3)n2)cc1	?	0%	nt	0%	44%	27%	+
Cc1ccc(SCCC(=O)Nc2c(C)n(C)n(-c3ccccc3)c2=O)cc1	-2%	0%	?	37%	nt	-3%	i
CC(C)OC(=O)c1cc2ccccc2oc1=O	-9%	4%	?	?	4%	-6%	i
Clc1nc2sccn2c1/C=N/n1cnc2ccccc21	6%	7%[11.4 µM]	?	-13%	nt	-4%	i

Assay outcomes (PubChem)
